Laboratory results published in PubChem BioAssay (NCATS).
“And” between values parts separate entries of the source, which are not always exact repeats. Equal entries are not always repeated. Records with an inconclusive call do not appear. The source made the active and inactive calls. Calls follow the shape of the dose curve; as a rule, active = well fitted inhibition curve with a large enough effect; inconclusive = small, poorly fitted or top-dose-only effect; inactive = flat fitted curve, though single readings scatter.

Legend:
[1] = system: KB-3-1; test: Cytotoxic Profiling of Annotated Libraries Using Quantitative High-Throughput Screening (AID 1296008); conditions: Five cell lines viability, CellTiter-Glo ATP luminescence, 48-72 h; max response: active compounds read low; also: potency is read from the fitted curve at half-maximal effect; as to max response: % is scaled to controls: 0 for no effect and ±100 for the full control effect
Outline: (§1)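 Cytotoxicity was measured as CellTiter-Glo ATP luminescence, read after 10 min at room temperature. Compound treatment of the cells lasted 48 or 72 hr at 37 degrees Celsius in a qHTS format.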

[2] = system: PAD; test: qHTS profiling for inhibitors of Plasmodium falciparum proliferation (AID 504749); also: potency is read from the fitted curve at half-maximal effect; conditions: P. falciparum in erythrocytes, SYBR Green DNA, 72 h; series mostly up to 28.7 µM
Outline: (§2)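 In a 72 h erythrocytic culture (37 C, humidified, 5% CO2) at 2.5% hematocrit and 0.3% starting parasitemia, compounds were tested; SYBR Green I in detergent lysis buffer stained parasite DNA overnight.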

[3] = system: PC15; test: as above; conditions: P. falciparum in erythrocytes, SYBR Green DNA, 72 h; series mostly up to 28.7 µM
Outline: as §2

[4] = system: PC26; test: as above; conditions: P. falciparum in erythrocytes, SYBR Green DNA, 72 h; series mostly up to 28.7 µM
Outline: as §2

[5] = system: PC49; test: as above; conditions: P. falciparum in erythrocytes, SYBR Green DNA, 72 h; series mostly up to 28.7 µM
Outline: as §2

[6] = system: SC27B; test: as above; conditions: P. falciparum in erythrocytes, SYBR Green DNA, 72 h; series mostly up to 28.7 µM
Outline: as §2

[7] = system: TAB113; test: as above; conditions: P. falciparum in erythrocytes, SYBR Green DNA, 72 h; series mostly up to 28.7 µM
Outline: as §2

[8] = system: TAB165; test: as above; conditions: P. falciparum in erythrocytes, SYBR Green DNA, 72 h; series mostly up to 28.7 µM
Outline: as §2

[9] = system: W2; test: as above; conditions: P. falciparum in erythrocytes, SYBR Green DNA, 72 h; series mostly up to 28.7 µM
Outline: as §2

[10] = system: CRL-7250; test: Cytotoxic Profiling of Annotated Libraries Using Quantitative High-Throughput Screening (AID 1296008); conditions: Five cell lines viability, CellTiter-Glo ATP luminescence, 48-72 h; active compounds read low; also: potency is read from the fitted curve at half-maximal effect; as to max response: % is scaled to controls: 0 for no effect and ±100 for the full control effect
Outline: as §1

[11] = system: HaCat; test: as above; conditions: Five cell lines viability, CellTiter-Glo ATP luminescence, 48-72 h; active compounds read low
Outline: as §1

[12] = system: HACAT; test: qHTS assay to identify novel small-molecules to repurpose for Merkel cell carcinoma treatment (AID 1296009); conditions: MCC and control cell lines, CellTiter-Glo viability, 72 h; at 44.8 µM (top of the series)
Outline: (§3)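 Cell viability measured by CellTiter-Glo following 72 hr compound treatment at 37 degree celsius, with NPC and MIPE libraries tested in 8- and 11-point concentration series.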

[13] = system: MCC-13; test: as above; conditions: MCC and control cell lines, CellTiter-Glo viability, 72 h; series mostly up to 46 µM
Outline: as §3

[14] = system: MCC-26; test: as above; conditions: MCC and control cell lines, CellTiter-Glo viability, 72 h; series mostly up to 46 µM
Outline: as §3

[15] = system: MKL-1; test: as above; conditions: MCC and control cell lines, CellTiter-Glo viability, 72 h; series mostly up to 46 µM
Outline: as §3

[16] = system: MKL-2; test: as above; conditions: MCC and control cell lines, CellTiter-Glo viability, 72 h; series mostly up to 46 µM
Outline: as §3

[17] = system: HEK293; test: Cytotoxic Profiling of Annotated Libraries Using Quantitative High-Throughput Screening (AID 1296008); conditions: Five cell lines viability, CellTiter-Glo ATP luminescence, 48-72 h; max response: active compounds read low; also: potency is read from the fitted curve at half-maximal effect; as to max response: % is scaled to controls: 0 for no effect and ±100 for the full control effect
Outline: as §1

[18] = system: NIH3T3; test: as above; conditions: Five cell lines viability, CellTiter-Glo ATP luminescence, 48-72 h; max response: active compounds read low
Outline: as §1

[19] = system: TAB109; test: qHTS profiling for inhibitors of Plasmodium falciparum proliferation (AID 504749); also: potency is read from the fitted curve at half-maximal effect; conditions: P. falciparum in erythrocytes, SYBR Green DNA, 72 h; series mostly up to 28.7 µM
Outline: as §2
Also: nearly all actives have a fitted effect of over 60% in size.

CCC(=O)OC(OP(=O)(CCCCc1ccccc1)CC(=O)N1C[C@H](C2CCCCC2)C[C@H]1C(=O)O)C(C)C (some centres undefined)
inactive: max response [1] 3.39%

CCCCC(=O)O[C@H]1CC[C@H]2[C@@H]3CCc4cc(O)ccc4[C@H]3CC[C@]12C
inactive: max response [1] 0.0537%

CN(C)CCCSc1ccccc1NC(=O)/C=C/c1ccccc1
active: Potency [9] 6.01 µM
inactive: Potency [2] | Potency [3] | Potency [4] | Potency [5] | Potency [6] | Potency [7] | Potency [8] | max response [10] -4.07% | outcome [11] | max response [1] -0.0858% | outcome [12] | outcome [13] | outcome [14] | outcome [15] | outcome [16]

NCCCC[C@H](N)C(=O)O
inactive: max response [1] 0.45%

CC(=O)Nc1ccc(NC(=S)NC(=O)c2ccc(C(C)(C)C)cc2)cc1
inactive: Potency [2] | Potency [4] | Potency [5] | Potency [6] | Potency [7] | max response [11] -11.2%
active: Potency [9] 7.57 µM | Potency [17] 0.651 µM | Potency [1] 4.11 µM | Potency [18] 16.4 µM

O=C1c2ccccc2C(=O)c2c1ccc(O)c2O
inactive: Potency [2] | Potency [3] | Potency [4] | Potency [5] | Potency [6] | Potency [19] | Potency [7] | Potency [8] | Potency [9] | max response [10] -3.43% | max response [11] 4.09% | max response [1] -6.82% | max response [18] -5.2% | outcome [13] | outcome [14] | outcome [15] | outcome [16]

C[C@@H]1O[C@@H]1P(=O)(O)O
inactive: max response [1] -3.35%

CCCCCCCCCCCC(=O)OC[C@@H](O)C1OC[C@H](O)[C@H]1O (some centres undefined)
inactive: max response [1] 3.33%

Nc1ccc(N=Nc2ccccc2)c(N)n1
inactive: Potency [2] | Potency [3] | Potency [4] | Potency [5] | Potency [6] | Potency [7] | Potency [8] | Potency [9] | outcome [10] | max response [17] 4.3% | max response [11] 0.77% | max response [1] 1.52% | max response [18] -0.826% | outcome [13] | outcome [14] | outcome [15] | outcome [16]

C/C(=C\C(=O)OCCCCCCCCC(=O)O)C[C@@H]1OC[C@H](C[C@@H]2O[C@H]2[C@@H](C)[C@H](C)O)[C@@H](O)[C@H]1O
inactive: Potency [3] | max response [10] 4.39% | max response [17] -15.8% | max response [11] -2.01% | max response [1] -2.38% | max response [18] -3.66%
active: Potency [19] 0.141 µM | Potency [9] 0.19 µM

C=C1CC[C@H](O)C/C1=C\C=C1/CCC[C@]2(C)[C@@H]([C@H](C)CCCC(C)C)CC[C@@H]12
inactive: max response [1] -5.93%

O=C1c2c(O)cccc2[C@H]([C@@H]2O[C@H](CO)[C@@H](O)[C@H](O)[C@H]2O)c2cc(CO)cc(O)c21
inactive: max response [1] 8.29%

C=C1CC[C@H](O)CC1=C/C=C1\CCC[C@]2(C)[C@@H]([C@H](C)/C=C/[C@H](C)C(C)C)CC[C@@H]12
inactive: max response [10] -11.3% | outcome [11] | max response [1] 7.88% and 8.32% | outcome [12]

C[C@]12CC[C@@H]3c4ccc(OC(=O)c5ccccc5)cc4CC[C@H]3[C@@H]1CC[C@@H]2O
inactive: Potency [2] | Potency [3] | Potency [4] | Potency [5] | Potency [6] | Potency [19] | Potency [7] | Potency [8] | outcome [10] | max response [17] -10% | max response [11] -1.32% | max response [1] -12.6% | outcome [18]
active: Potency [9] 10.7 µM

NS(=O)(=O)c1cc2c(cc1Cl)NC(Cc1ccccc1)NS2(=O)=O (centres undefined)
inactive: max response [1] -0.731%

CC1(C)C(\C=C/C=C\C=C/C=C2/N(CCCCS(=O)(=O)O)c3ccc4ccccc4c3C2(C)C)=[N+](CCCCS(=O)(=O)[O-])c2ccc3ccccc3c21
inactive: max response [1] -6.53%

C=CC1=C(C(=O)O)N2C(=O)[C@@H](NC(=O)/C(=N/OCC(=O)O)c3csc(N)n3)[C@H]2SC1 (stereo in doubt)
inactive: max response [1] -4.79%

O=C(O)Cc1cc(I)c(Oc2ccc(O)c(I)c2)c(I)c1
inactive: Potency [2] | Potency [3] | Potency [4] | Potency [5] | Potency [6] | Potency [19] | Potency [7] | Potency [8] | Potency [9] | outcome [10] | outcome [11] | max response [1] 1.68% and -7.08% | outcome [18] | outcome [12]

C=CC[N@@+]12CC[C@@]34c5ccccc5N5/C=C6/[C@H]7C[C@H]8[C@@]9(CC[N@@+]8(CC=C)C/C7=C/CO)c7ccccc7N(/C=C(/[C@@H](C[C@@H]31)/C(=C\CO)C2)[C@H]54)[C@@H]69
inactive: max response [1] 19.7%

C[N@+]12CCCC[C@@H]1CCC(=C(c1cccs1)c1cccs1)C2
inactive: max response [1] -14.7%

CCN(CC)CCOCCOC(=O)C(CC)(CC)c1ccccc1
inactive: outcome [10] | outcome [11] | max response [1] -1.64% and -0.0412% | max response [18] 0.0854% | outcome [12]

O=C1NC(=O)[C@H]2[C@@H]1[C@@H]1C=C[C@H]2C1
inactive: max response [1] -8.53%

CC1=C(/C=C/C(C)=C/C=C/C(C)=C/C=C/C=C(C)/C=C/C=C(C)/C=C/C2=C(C)C[C@@H](O)CC2(C)C)C(C)(C)C[C@H](O)C1
inactive: max response [1] -5.35%
